Screening data as filed in PubChem BioAssay.
In the library only some 1.7% were active in any assay of this set; here they are far more common.
Vif imaging – blocks HIV Vif function | actives 0.35% (n = 340,000) | HEK293T cells, Vif self-association by quenched fluorescence, imaging, 24 h | inhibition, % at 7.49 µM; in the data active = inhibition above about 50%, passing the limit was not always enough
aDG glyco up – increases alpha dystroglycan glycosylation | activation, % at 10 µM | Pro5-aDG cells, alpha-DG glycosylation AlphaScreen (IIH6); 0% Pro5, 100% B10-LARGE cell signal | actives 0.22% (n = 360,000);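 active = activation of at least 8% versus controls, or a plate z-score of at least 8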;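 note: Pro5 are CHO cells carrying HIG-tagged alpha-DG that lacks glycosylation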
Cardio protect – myocardial damage modulation in H9c2 cells; H9c2 cardiomyocytes, H2O2 injury protection, ATPLite, 2 h; protection from H2O2 cell death, % at 20 µM; actives 0.63% (n = 360,000); AID 588492;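 active = compounds giving at least 50% protection of heart cells from peroxide-induced death in the single-dose screen, raw or plate-pattern-corrected value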
Glyco luc inh – N-linked glycosylation inhibition. D54 ERlucT glycosylation luciferase reporter, 24 h; percent of 100 nM tunicamycin response. reporter increase, % at 12.5 µM. actives 0.23% (n = 360,000);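 active = mean luciferase reporter signal, scaled so untreated is 0 and the glycosylation-blocking control 100, at or above a set limit in every replicate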;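 note: luciferase carries N-glycosylation sites so blocking glycosylation raises the light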
ARNT TACC3 PPI – disrupts binding between human ARNT and TACC3; Q9Y6A5; AlphaScreen His-ARNT PAS-B/GST-TACC3 binding, luminescence; TACC3 fragment carries E629A point mutation; inhibition, % at 9.99 µM; actives 0.66% (n = 390,000);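 active = mean inhibition of replicates at least 50% and at least half of replicates each reaching 50%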
Numbers stand for hits; n = inactive; x = not tested or not shown; + = active, no number.

SMILES	Vif imaging	aDG glyco up	Cardio protect	Glyco luc inh	ARNT TACC3 PPI
OCCCNc1c2ccccc2nc2ccccc12	n	n	n	36	n
O=C(C[C@H]1CC[C@H](NS(=O)(=O)c2ccccc2)[C@@H](CO)O1)NCc1ccccc1F	x	x	x	x	n
C[C@@H]1CCCCO[C@H](CN(C)C(=O)C2CCCCC2)[C@@H](C)CN([C@H](C)CO)C(=O)c2cc(NS(=O)(=O)c3ccc(F)cc3)ccc2O1	x	x	x	x	n
Cc1ccc(-c2cc(C(=O)NCC3CCCO3)no2)cc1 (configuration not stated)	n	n	n	n	n
CC(C)n1nc(C(=O)Nc2nc3ccccc3[nH]2)c2ccccc2c1=O	n	n	60	n	n
COc1ccccc1-c1ccc2c(c1)O[C@H](CN(C)C(C)=O)[C@H](C)CN([C@@H](C)CO)S2(=O)=O	x	x	x	x	n
CN(C)C1CCN(Cc2cc(COCc3ccccc3)c3cccnc3c2O)C1 (configuration not stated)	n	n	n	n	75
COc1ccc2nc3cccc(OC)c3nc2c1	n	n	58.2	n	n
CCOc1ccc2[nH]c(=O)c(CN(CCO)C(c3nnnn3C3CCCCC3)C(C)C)cc2c1 (configuration not stated)	n	n	103	n	n
C[C@H]1CN([C@@H](C)CO)C(=O)c2cccc(NC(=O)Nc3ccc(F)cc3)c2O[C@H]1CN(C)Cc1ccc(Oc2ccccc2)cc1	x	x	x	x	n
COc1cc(/C=C(\C#N)C(=O)c2ccc(O)c(O)c2)cc(I)c1O	n	n	62.5	n	51.1
C#CCOCCOCCOCCNc1nc(N2CCN(C(=O)CCCCCCCCCCNC(=O)Cn3cc(C[C@@H](C)O)nn3)CC2)nc(N2CCN(C(=O)CCCCCCCCCCNC(=O)[C@H](CCCCN)n3cc(C[C@@H](C)CC)nn3)CC2)n1	n	n	n	n	n
CCC(=O)Nc1ccc2c(c1)C(=O)N(C)C[C@@H](OC)[C@@H](C)CN(C(=O)NC(C)C)[C@H](C)CO2	x	x	x	x	n
COc1ccc(NC(=O)N(C)C[C@H]2Oc3c(NS(=O)(=O)c4ccc(F)cc4)cccc3C(=O)N([C@@H](C)CO)C[C@@H]2C)cc1	x	x	x	x	n
O=c1c(N2CCOCC2)coc2ccccc12	x	n	n	n	n
CCOC(=O)c1cnc(-c2ccccc2O)nc1Cl	n	n	n	n	n
COc1ccc(OC)c(/C=N/NC(=O)C(=O)N2CCCC2)c1	n	n	n	n	n
O=C1C=C(O)c2[nH]c(=O)ccc2C1=O	n	n	n	n	36.1
COCc1cc(CN2CCCC2)c(O)c2ncccc12	x	n	n	n	60
CC(=O)Nc1nc(C)c(-c2csc(Nc3ccc(O)cc3)n2)s1	60.8	n	n	n	n
CCCCC(=O)NC(c1ccc(N(CC)CC)cc1)c1ccc2cccnc2c1O (configuration not stated)	n	n	52.2	n	n
Cc1cc(C)n(-c2ccc3cccc(NS(C)(=O)=O)c3n2)n1	n	n	88	n	n
CCn1c(SCc2ccc(C(=O)Nc3nccs3)cc2)nnc1-c1ccc(N)cc1	53.6	n	n	n	n
O=C(NC(=S)NNC(=O)c1ccccc1O)c1cccnc1	n	n	n	n	67.3
CCOc1cc(C2NC(=O)NC(C)=C2C(=O)OCc2ccccc2)ccc1O (configuration not stated)	n	n	n	n	44
SMILES	Vif imaging	aDG glyco up	Cardio protect	Glyco luc inh	ARNT TACC3 PPI
O=C(Nc1nnc(-c2ccncc2)o1)c1ccc2ccccc2c1	n	n	n	n	n
COc1cccc(C(=O)Nc2nnc(-c3ccc(F)cc3)o2)c1	x	n	n	n	n
C[C@@H]1CN([C@H](C)CO)S(=O)(=O)c2ccc(C#CC3(O)CCCC3)cc2O[C@H]1CN(C)C(=O)c1ccncc1	x	x	x	x	n
Cc1ccc(CN(C)C[C@H]2OCc3cnnn3CCCC(=O)N([C@H](C)CO)C[C@H]2C)cc1	x	x	x	x	n
Cc1noc(C)c1NC(=O)N(C)C[C@@H]1Oc2ccc(NS(=O)(=O)c3cccs3)cc2C(=O)N([C@H](C)CO)C[C@H]1C	x	x	x	x	n
O=c1[nH]c(=S)[nH]nc1Cc1ccccc1	n	n	n	n	n
CCN(C[C@H]1N[C@@](Cc2ccccc2)(C(=O)OC)[C@H]2C(=O)N(C)C(=O)[C@@H]12)S(=O)(=O)c1ccc(OC(F)(F)F)cc1	n	n	n	n	n
COc1ccc(C(=O)CSC#N)cc1OC	n	n	n	25.9	n
CCCC(=O)Nc1ccc2c(c1)OC[C@H](C)N(Cc1ccncc1)C[C@H](C)[C@H](OC)CN(C)C2=O	x	x	x	x	n
O=C1CSC(=S)N1/N=C/c1ccc(O)c(O)c1O	n	n	n	n	98
N#Cc1cccc(C(=O)Nc2ccc(S(=O)(=O)Nc3nccs3)cc2)c1	66	n	n	n	n
O=S(=O)(N[C@H]1CC[C@H](CCn2cc(-c3cccc(F)c3)nn2)O[C@@H]1CO)c1ccccc1	x	x	x	x	n
COc1cc(-c2cc(-c3ccc(F)cc3)nc(N)c2C#N)ccc1O	n	n	n	n	n
COc1ccc(OC)c(/C=N/NC(=O)c2cc3c(OC)cc(OC)cc3[nH]2)c1	n	n	50.8	n	n
CC1Nc2ncnc(N3CCN(c4ccccc4)CC3)c2N(Cc2ccc(Cl)cc2)C1=O (configuration not stated)	n	n	60.9	n	n
C#CCOCCOCCOCCNc1nc(N2CCN(C(=O)C([C@@H](C)O)n3cc([C@@H](N)CCCCN)nn3)CC2)nc(N2CCN(C(=O)[C@H](CO)n3cc([C@@H](N)C(C)C)nn3)CC2)n1 (some centres not stated)	n	n	n	n	n
CCOC(=O)N1CCN(C(=O)CCN2C(=O)/C(=C\c3cccc(OC)c3)SC2=S)CC1	n	n	n	n	n
COc1ccc(-c2csc3ncnc(Sc4nnnn4C)c23)cc1	n	n	n	n	n
C[C@@H]1CN([C@@H](C)CO)C(=O)Cc2cc(NC(=O)Cc3ccccc3)ccc2O[C@H]1CN(C)C(=O)Nc1ccc(C(F)(F)F)cc1	x	x	x	x	n
COc1ccc(Cl)cc1C(=O)Nc1cccnc1	53.4	n	n	n	n
CCOc1ncccc1C(=O)OCc1ccccc1	51	n	n	n	n
C#CCOCCOCCOCCNc1nc(N2CCN(C(=O)CCCCCCCCCCNC(=O)Cn3cc(CCCCCN)nn3)CC2)nc(N2CCN(C(=O)CCCCCCCCCCNC(=O)[C@H](CO)n3cc(CCCCCN)nn3)CC2)n1	54	n	n	n	n
CCCNC(=O)C[C@H]1C[C@@H]2c3cc(NC(=O)Nc4ccccc4)ccc3O[C@@H]2[C@@H](CO)O1	x	x	x	x	n
COC(=O)C[C@H]1CC[C@@H]2[C@H](COc3ccc(NC(=O)Nc4cccc(Cl)c4)cc3C(=O)N2C)O1	x	x	x	x	n
O=C(NC(=S)Nc1ccc(S(=O)(=O)Nc2nccs2)cc1)c1ccc(Br)o1	n	n	n	n	52
CCn1c(CC(=O)Nc2ccccc2)nnc1SCC(=O)Nc1nnc(C)s1	68	n	n	n	x
C[C@@H]1CCCCO[C@@H](CN(C)C(=O)c2ccccc2)[C@@H](C)CN([C@@H](C)CO)C(=O)c2cc(NS(=O)(=O)c3cccs3)ccc2O1	x	x	x	x	n
COc1cc(C(=O)NC2CCN(C)CC2)ccc1Nc1ncc2c(n1)N(C1CCCC1)CCC(=O)N2C(C)C	n	n	n	59	n
